This passage reports viability rescue results from PubChem BioAssay AID1377 (University of Pittsburgh Molecular Library Screening Center, 2008).

Among all 220,000 compounds or so, about 830 (0.38%) were called active.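 The calls were made as follows: active = activation, scaled between plate controls, above about 75% (limit read from the data); inactive = activation under that limit.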 The entries come from a sample that favours actives as a whole.

This assay in a line: inhibitors of zVAD-triggered necroptosis, primary screen, L929 cells (AID 1377).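 Also: 0% = zVAD with DMSO and 100% = DMSO alone without zVAD.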 Particulars: ATP luminescence, 24 h, at 10 µM, stronger effect = higher value; with zVAD 60 µM unless noted.
As to `O=C(Nc1ccc(Cl)cn1)c1cnn2cccnc12`, the viability rescue is -0.65% (inactive).

With `Nc1ccc(Nc2ccccc2)cc1`, the viability rescue was 0.51% [with zVAD 20 µM] (inactive).

As for `Cc1ccc(Nc2ccccc2N)cc1`, the viability rescue was 75.5% (active).

For the molecule `CC(NC(=O)Nc1ccc2c(c1)OCO2)c1ccncc1` (centres undefined), the viability rescue is 1.29% (inactive).

With `O=C(Nc1cccc(-c2nc3ccccc3[nH]2)c1)c1ccc(C(=O)Nc2cccc(-c3nc4ccccc4[nH]3)c2)cc1`, the viability rescue was 0.11% (inactive).

Turning to `Cc1nn(C)cc1CNC(=O)Nc1ccc(Cl)cc1`, the viability rescue was 0.19% (inactive).

On to `CC(=O)c1cc(C#N)c(SCC(=O)C(C)(C)C)nc1C`, for which the viability rescue is 0.46% (inactive).

As to `Fc1ccc2c(c1)C(c1cccnc1)=NNC(c1cccs1)=N2`, the viability rescue was 0.66% (inactive).

In the case of `CCOc1cccc2c1OC1(CCCCC1)N1N=C(c3cccnc3)CC21` (centres undefined), the viability rescue is 1.15% (inactive).

Regarding `CN=c1scc(-c2cc(OC)ccc2OC)n1/N=C/c1c(C)[nH]c2ccccc12`, the viability rescue is 3.26% [with zVAD 20 µM] (inactive).

Take `NC(=O)COC(=O)/C=C/c1ccc2ccccc2n1`: the viability rescue was 10.8% (inactive).

Regarding `O=C(Cc1coc2ccc3ccccc3c12)NCc1cccs1`, the viability rescue was 0.48% (inactive).

Regarding `CCN(CC)S(=O)(=O)c1ccc(Cl)c(NC(=O)c2ccncc2)c1`, the viability rescue is 0.44% (inactive).

Consider `CC(=O)Nc1ccc(/C=C/C(=O)c2ccccc2)cc1`, for which the viability rescue is 0.6% (inactive).

Regarding `CC1CC(C)(C)n2c(O)c(N=NC(N)=S)c3cccc1c32` (centres undefined), the viability rescue was -0.69% (inactive).

As for `COc1ccccc1N=Cc1c(O)c2ccccc2oc1=O`, the viability rescue was -0.1% (inactive).

Consider `Cc1cc(-n2cnc(-c3cn(C)nc3C)n2)no1`, for which the viability rescue is 80.2% (active).

Regarding `CC(=O)c1ccc(S(=O)(=O)N2CCN(c3nc4c(C)c(C)ccc4cc3C#N)CC2)cc1`, the viability rescue was 1.16% (inactive).

For the molecule `Oc1ccc(-c2onc3ccc(Cl)cc23)cc1`, the viability rescue was 82.9% (active).

For `COc1ccc(C2CC(c3cccs3)Nc3nnnn32)cc1` (centres undefined), the viability rescue was 2.51% (inactive).

In the case of `NC1=NC[C@@H](Cc2ccc(O)cc2)N1CC1CCCCC1`, the viability rescue is 0.84% (inactive).

`CCC(=O)c1ccc(OCC(=O)Nc2ccc3nc(C)sc3c2)cc1`: the viability rescue is 0.76% (inactive).

Take `COc1ccc(CN2C(=O)C(C)S/C2=N/N=C/c2ccco2)cc1` (centres undefined): the viability rescue is 0.28% (inactive).

Consider `Cc1ccc(CNC(=O)c2cccnc2Cl)cc1`, for which the viability rescue is 0.12% (inactive).

Take `Cc1ccccc1NC(=O)CNc1ccccc1N1CCCCC1`: the viability rescue was 0.17% [with zVAD 20 µM] (inactive).

For `O=C(COC(=O)c1ccc(Cl)nc1)NCc1cccs1`, the viability rescue is 1% (inactive).

As for `CC1CCCCC1NC(=O)CO/N=C/c1ccc(OC(F)F)cc1` (centres undefined), the viability rescue is 0.48% (inactive).

As to `CCOC(=O)C(=O)C1C(=O)Nc2ccccc21` (centres undefined), the viability rescue was -0.07% (inactive).

Regarding `O=C(C/C(=N\NC(=O)c1ccccc1Br)C(F)(F)F)c1cccs1`, the viability rescue was 0.26% (inactive).

In the case of `CN(C)S(=O)(=O)c1ccc(NC(=O)COC(=O)Cn2[nH]c(=O)c3ccccc3c2=O)cc1`, the viability rescue was 0.01% (inactive).

On to `COc1ccc2nc(NC(=O)NC3CCCCC3)sc2c1`, for which the viability rescue is 85.7% (active).

Regarding `CC(C)=CCN1CCN(Cc2ccc(Oc3ncccn3)cc2)CC1CCO` (centres undefined), the viability rescue is -0.77% (inactive).

For `CCn1c(SCC(=O)Nc2ccc(OC)c(OC)c2)nnc1-c1c[nH]c2ccccc12`, the viability rescue was 1.56% [with zVAD 20 µM] (inactive).

Consider `COc1cc(/C=N/Nc2nc3ccccc3s2)ccc1O`, for which the viability rescue is 77.5% (active).

For `O=C(Nc1cccc2c1N(C(=O)c1ccco1)CCC2)c1ccco1`, the viability rescue was -0.96% (inactive).

Take `Cn1cccc1C(=O)Nc1nccs1`: the viability rescue was 66.4% [with zVAD 20 µM] (inactive).

`O=C(Cn1cnc2ccccc2c1=O)Nc1cccc(S(=O)(=O)N2CCCCC2)c1`: the viability rescue is 2.04% (inactive).

Consider `CCc1c(SCCC(=O)O)nc2ccccc2c1C`, for which the viability rescue was 5.34% (inactive).

On to `COc1ccc(/C=N/NS(=O)(=O)c2ccc(NC(C)=O)cc2)cc1`, for which the viability rescue was 0.07% (inactive).

With `Cc1ccc(NC(=O)COc2ccc(-n3ccnc3)cc2)cc1Cl`, the viability rescue was 76.3% [with zVAD 20 µM] (active).

For the molecule `COc1ccc(-c2cc(C(=O)NC(Cc3c[nH]c4ccccc34)C(=O)O)c(C)o2)cc1OC` (centres undefined), the viability rescue was 1.33% (inactive).

`Cc1cc(=O)oc2cc(OCC(=O)Nc3nnc(C4CC4)s3)ccc12`: the viability rescue was -0.67% (inactive).

In the case of `CCC(C)Sc1nnc(-c2c[nH]c3ccccc23)n1CCOC` (centres undefined), the viability rescue was 2.86% [with zVAD 20 µM] (inactive).

For the molecule `CC1CCCCC1NC(=O)/C(C#N)=C/C=C/c1ccccc1[N+](=O)[O-]` (centres undefined), the viability rescue is 77% (active).

As for `CC(C)OCCCNc1ncnc2c1[nH]c1ccc(F)cc12`, the viability rescue is 4.34% [with zVAD 20 µM] (inactive).

`CCc1ccccc1N1CN(Cc2ccco2)CNC1=S`: the viability rescue is 0.22% (inactive).

For the molecule `Clc1ccc(-c2cc(-c3ccccn3)on2)c(Cl)c1`, the viability rescue was -0.1% (inactive).

As for `COc1ccc2nc(NC(=O)c3ccc(Br)s3)sc2c1`, the viability rescue was 0.35% (inactive).

As to `CCN(CC)S(=O)(=O)c1ccc(NC(=O)c2cccnc2Cl)c(NC(=O)c2cccnc2Cl)c1`, the viability rescue was 82.2% (active).

Take `CCOC(=O)c1cn[nH]c1NC(=S)Nc1ccccc1`: the viability rescue is 2.47% (inactive).

`COc1ccc(-n2cnc3cc(C(=O)NC4CCCC4)ccc32)cc1`: the viability rescue is 76.5% (active).

For `CSc1nc2c(c(=O)[nH]1)C(c1cccc(Cl)c1Cl)CC(=O)N2` (centres undefined), the viability rescue is 0.3% (inactive).

As for `CC(=O)Nc1ccc(NC(=S)NC(=O)/C=C/c2ccccc2)cc1`, the viability rescue was 80.5% (active).

Regarding `CC(=O)NCCC(=O)Nc1cc(S(=O)(=O)N2CCOCC2)ccc1N1CCOCC1`, the viability rescue was 0.76% (inactive).

On to `COc1cc(NS(=O)(=O)c2ccc(N/C=C(\C=O)c3nc4cc(Cl)ccc4o3)cc2)nc(OC)n1`, for which the viability rescue is 0.63% (inactive).

For the molecule `Cc1cc(NC(=O)c2cnn3cccnc23)n(-c2ccccc2)n1`, the viability rescue is 77.7% (active).

With `COc1cc2c(C(=O)N3CCN(C)CC3)c(CSc3ccccc3)n(C)c2cc1Br`, the viability rescue is -0.59% (inactive).

For `CCCOC(=O)c1c(NC(=O)c2cnn3c2NC(c2ccccc2)CC3C(F)(F)F)sc2c1CCCC2` (centres undefined), the viability rescue is 7.75% [with zVAD 20 µM] (inactive).

In the case of `COc1ccccc1NC(=O)CSc1nnc(-c2ccoc2C)n1CCc1ccccc1`, the viability rescue is -0.28% [with zVAD 20 µM] (inactive).
